Screening results from PubChem BioAssay.
A selection: hits, their analogues and other compounds. The true share with any hit is near 0.4%.
UCHL1 block – inhibitors of human UCHL1 deubiquitinase; 47,000 tested, 0.2% active; purified UCHL1, Ub-rhodamine cleavage fluorescence; AID 1645859, 2021; inhibition, % at 20 µM; Ubiquitin carboxyl-terminal hydrolase isozyme L1 (Homo sapiens), P09936
Target sequence (P09936 whole entry, looked up): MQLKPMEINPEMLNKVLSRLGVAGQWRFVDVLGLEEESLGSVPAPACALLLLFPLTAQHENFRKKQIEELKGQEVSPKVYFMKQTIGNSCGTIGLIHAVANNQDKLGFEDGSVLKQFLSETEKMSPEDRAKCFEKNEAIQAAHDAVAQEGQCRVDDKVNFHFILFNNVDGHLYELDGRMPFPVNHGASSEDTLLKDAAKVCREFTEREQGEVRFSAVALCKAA
USP7 block – inhibitors of human USP7 deubiquitinase; purified USP7, Ub-rhodamine cleavage fluorescence; inhibition, % at 20 µM; 47,000 tested, 0.3% active; AID 1645854, 2021
Starred values were filed as active, the others as inactive. No stated cut-off is given here; in the data, active means inhibition above about 30%; inactive means the rest.

Screening CC(C)Cc1cc(-c2nnc3sc(-c4ccco4)nn23)n[nH]1 returned UCHL1 block 9.9 and USP7 block 7.3.
Screening O=C(Cn1cc(C(=O)c2ccccc2)c(=O)c2cc3c(cc21)OCCO3)Nc1ccc2c(c1)OCO2 returned UCHL1 block -3.4 and USP7 block -0.7.
For Cc1ccc(CNC(=O)c2ccc3nn(CC(=O)Nc4ccccc4F)c(=O)n3c2)cc1 the results were UCHL1 block 0.0 and USP7 block 10.4.
Screening COc1cccc(CNC(=O)C2CSC3(CCN(C)CC3)N2C(C)=O)c1 (stereo not drawn) returned UCHL1 block -3.0 and USP7 block 0.1.
`CCOc1ccc2c(c1)c(=O)c(C(=O)c1ccccc1)cn2CC(=O)Nc1ccccc1` gave UCHL1 block 3.7 and USP7 block 26.5.
COc1ccccc1OCCSc1nnc(-c2ccc3c(c2)OCCCO3)n1C was read as UCHL1 block 2.4 and USP7 block 77.9*.
`Clc1ccc2c(c1)nc1n2CCN(CCc2ccccc2)C1` gave UCHL1 block -7.0 and USP7 block -0.2.
Screening COc1cc(/C=C/C(=O)O)ccc1O returned UCHL1 block -0.5 and USP7 block 1.7.
Screening CC1CC(=O)c2c(cc3c(-c4c(O)cc(O)c5c(O)c6c(cc45)OC(C)CC6=O)c(O)cc(O)c3c2O)O1 (stereo not drawn) returned UCHL1 block 83.4* and USP7 block 74.2*.
For Cc1ccc(NC(=O)Nc2ccc(C)n(CC(=O)Nc3ccc(C)c(C)c3)c2=O)cc1 the results were UCHL1 block 4.7 and USP7 block 42.8*.
`O=C(c1ccc(Cl)cc1)N(c1ccccn1)C1CCCCC1` gave UCHL1 block 10.9 and USP7 block 51.6*.
`O=C(NCc1ccc(F)cc1)Nc1ccc(-c2nnc(-c3ccccc3)o2)cc1` gave UCHL1 block -0.7 and USP7 block 6.6.
Cc1ccc(Sc2ccc(C#N)cc2NC(=O)c2ccccc2C)cc1 was read as UCHL1 block 1.5 and USP7 block 0.3.
COc1ccc2c(c1)CCc1c-2n[nH]c1C(=O)Nc1ccc(F)cc1C was read as UCHL1 block 1.3 and USP7 block 4.9.
Screening CC1OC2CC(O)C1(O)C1=C2C(=O)c2c(O)c3c(c(O)c2C1=O)[C@H](C)O[C@H]1CC(=O)O[C@@H]31 (stereo partly drawn) returned UCHL1 block -4.2 and USP7 block -27.1.
Screening CCCCCCCC[C@@H](C)[C@@H]1OC(=O)[C@H](CO)NC(=O)[C@H](C(=O)c2c[nH]c3ccccc23)NC(=O)[C@@H](CCC(=O)O)NC(=O)[C@H]1C returned UCHL1 block 1.7 and USP7 block -5.7.
Screening COc1ccc(Cl)cc1NC(=O)c1cc(-c2ccccn2)n[nH]1 returned UCHL1 block 13.3 and USP7 block 57.5*.
For Cc1cc(C(=O)NC2(O)C(=O)c3ccccc3C2=O)n(C)n1 the results were UCHL1 block 30.6* and USP7 block -96.4.
For O=C(CCSc1nnnn1-c1ccccc1)Nc1cc(C(F)(F)F)ccc1Cl the results were UCHL1 block 11.2 and USP7 block 35.5*.
For CCn1c(=O)c(-c2ccc(C(=O)NCc3ccc(OC)cc3OC)cc2)nc2cccnc21 the results were UCHL1 block 6.3 and USP7 block 6.6.
`Cc1ccc(NC(=O)Cc2nnc3c(-c4nc(C5CC5)no4)cccn23)c(C)c1` gave UCHL1 block 9.2 and USP7 block 7.4.
